The record followed here is PubChem BioAssay.

Assay [1] is described as follows: anti-His antibody binders, primary screen, artefact control for SMM control protein annotation, biochemical, small-molecule microarray, 635 nm fluorescence (AID 1128).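 Note: score merges feature fluorescence with signal-to-noise for each printed compound spot.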 As to conditions: anti-His Alexa647 antibody binding, higher = more signal.
Assay [2] concerns Human papillomavirus type 1a E7 protein (residues 1-88). Nature of the assay: HPV1a E7 small-molecule binders, primary screen, biochemical, small-molecule microarray, residues 1-88, 635 nm (AID 1129). As to conditions: small-molecule microarray binding, fluorescence 635 nm; higher = more signal.
The target in assay [3] is Focal adhesion kinase 1 (Homo sapiens) (UniProt Q05397). Nature of the assay: small-molecule microarray binders of FAK, primary screen, biochemical, 635/667 nm fluorescence, BSA, DTT (AID 1130).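 Note: composite of spot emission at 667 nm and signal to noise over triplicate slides.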 As to conditions: PTK2 binding, 635 nm fluorescence, higher = more signal.
Assay [4] concerns Fibrinogen (Alexa647-labelled). Nature of the assay: fibrinogen binders on compound microarrays, profiling panel, artefact control for SMM control-protein annotation, biochemical, small-molecule microarray, 635/667 nm fluorescence (AID 1131).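 Note: z-score merges 667 nm fluorescence with per-spot signal-to-noise over triplicate slides.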 As to conditions: fibrinogen-A647 binding fluorescence, higher = more signal.
For assay [5], the target named is Follistatin (Homo sapiens) (UniProt P19883). Nature of the assay: follistatin binders on small-molecule microarrays, primary screen, biochemical, small-molecule microarray, 635/667 nm fluorescence (AID 1132). As to conditions: FST binding, 635 nm fluorescence, higher = more signal.
In assay [6] the target is Fibroblast growth factor 2 (Homo sapiens) (UniProt P09038). Description: FGF2 binders on small-molecule microarrays, primary screen, biochemical, small-molecule microarray, 635/667 nm fluorescence (AID 1133). Particulars: small-molecule microarray binding, FGF2, fluorescence 635/667; higher = more signal.
Assay [7] can be described thus: mitochondrial membrane potential change in A549 cells, profiling panel, cell-based, JC-1 fluorescence, basal, 24 h, 100 nL (AID 1138).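 Note: A549 lung adenocarcinoma cells under basal conditions with no added stimulus; test concentration not given here.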 Particulars: higher = more signal.
The next assay deals with Lefty1. Description: Lefty1 binders on small-molecule microarrays, primary screen, biochemical, small-molecule microarray, 635/667 nm fluorescence (AID 1139). As to conditions: small-molecule microarray binding, fluorescence 635/667; higher = more signal.
Assay [8] concerns wheat germ agglutinin (Triticum aestivum), Alexa647-labelled. Nature of the assay: wheat germ agglutinin binders on compound microarrays, profiling panel, artefact control for SMM control-protein annotation, biochemical, small-molecule microarray, 635/667 nm fluorescence (AID 1140).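 Note: score merges 667 nm feature emission with signal to noise over triplicate slides.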 Particulars: WGA-A647 binding, 635 nm fluorescence, higher = more signal.
For assay [9], the target named is Luciferin 4-monooxygenase (Photinus pyralis) (UniProt P08659). Description: firefly luciferase enzyme inhibitors, primary screen, biochemical, luminescence, purified enzyme, 2006 set (AID 1141).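 Note: cell-free assay with purified firefly luciferase at 100 ng per well in PBS; test concentration not given here.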 Particulars: SteadyGlo luminescence, 30 min, higher = more signal, called active from +8 up or from −8 down.
Assay [10] deals with Wnt5a (protein binding on small-molecule microarray). Description: Wnt5a binders on small-molecule microarray, primary screen, biophysical, 635/667 nm fluorescence (AID 1142).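 Note: fluorescence read at 667 nm with signal to noise per printed feature.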 Particulars: 635 nm fluorescence, higher = more signal.
Assay [11] can be described thus: cell viability in Huh7 cells, primary screen, cytotoxicity control for HCV replication inhibitor project, CellTiter-Glo luminescence, basal, 48 h (AID 1143).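 Note: Huh7 hepatoma cells carrying a hepatitis C replication reporter with no stimulus; test concentration not given here.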 Particulars: Huh7 HCV replicon, higher = more signal, called active from +8 up or from −8 down.
Assay [12] is described as follows: P. aeruginosa biofilm formation inhibitors, primary screen, PAO1 strain, BacTiter-Glo luminescence, LB-PBS (AID 1144). As to conditions: 12 h, higher = more signal.
Assay [13] in a line: CREB reporter modulators without forskolin, primary screen, cell-based, PC12, CRE-LacZ reporter, unstimulated (AID 1145). Particulars: no forskolin, luminescence, 4.5 h, higher = more signal, called active from +8 up or from −8 down.
Assay [14] in a line: CREB reporter modulators under forskolin, primary screen, cell-based, PC12, CRE-LacZ reporter, forskolin-stimulated (AID 1146).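 Note: PC12 cells with 6xCRE LacZ reporter stimulated by forskolin 10 µM; beta-galactosidase reporter signal reflecting CREB driven transcription.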 Particulars: luminescence, 4.5 h, higher = more signal, called active from +8 up or from −8 down.
The target of assay [15] is Streptavidin (Streptomyces avidinii) (UniProt P22629). Description: streptavidin binders on small-molecule microarray, primary screen, artefact control for SMM compound annotation, biophysical, 635/667 nm fluorescence (AID 1147).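 Note: signal reflects streptavidin binding to arrayed compounds as a control protein.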 As to conditions: streptavidin binding, higher = more signal.
A short description of assay [16]: small-molecule binders of probe aInhba, primary screen, biochemical, small-molecule microarray, 635/667 nm fluorescence (AID 1148).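 Note: score merges 667nm spot fluorescence with signal-to-noise for antibody binding to printed compounds.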 Particulars: higher = more signal.
Assay [17] addresses Torsin-1A (Homo sapiens) (UniProt O14656). Description: torsin A binders from cell lysate, primary screen, small-molecule microarray, wild-type, 635/667 nm (AID 1149). Particulars: COS7 hTOR1A-WT lysate, 635 nm fluorescence, higher = more signal.
The target is the same in assay [18]. Description: small-molecule binders of mutant TOR1A in lysate, primary screen, cell lysate, small-molecule microarray, COS7 lysate, 635/667 nm fluorescence (AID 1150).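 Note: score pools 667 nm emission and signal to noise measuring lysate protein binding.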 Particulars: COS7 hTOR1A mutant lysate, 635 nm fluorescence, higher = more signal.
Assay [19] deals with Sonic hedgehog protein (Shh). Description: small-molecule binders of Shh protein, primary screen, biochemical, small-molecule microarray, 635/667 nm fluorescence (AID 1151).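 Note: Shh protein binding to compounds spotted on small-molecule microarray slides; score combines spot fluorescence intensity with signal-to-noise across triplicate slides.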 Particulars: small-molecule microarray binding, 635 nm fluorescence; higher = more signal.

The structures appear in SMILES notation. Where “and” joins values, the source holds several entries; their conditions need not be identical. Identical values can stand only once. Some compounds were tested as several samples or in several runs, with calls that do not always agree. Calls of active or inactive are those of the source. Unless noted, the rule behind the calls is not given here.

Sequence of Follistatin (Homo sapiens) (P19883 whole entry, looked up): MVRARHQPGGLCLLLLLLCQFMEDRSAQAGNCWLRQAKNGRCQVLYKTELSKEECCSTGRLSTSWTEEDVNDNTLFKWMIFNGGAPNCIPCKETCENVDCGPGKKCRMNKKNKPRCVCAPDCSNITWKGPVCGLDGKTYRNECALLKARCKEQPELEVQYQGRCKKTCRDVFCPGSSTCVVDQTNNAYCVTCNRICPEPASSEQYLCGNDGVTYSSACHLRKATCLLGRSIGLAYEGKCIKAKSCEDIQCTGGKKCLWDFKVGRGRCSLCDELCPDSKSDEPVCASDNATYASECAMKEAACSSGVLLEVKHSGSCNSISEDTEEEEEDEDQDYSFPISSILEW
Sequence of Torsin-1A (Homo sapiens) (O14656 whole entry, looked up): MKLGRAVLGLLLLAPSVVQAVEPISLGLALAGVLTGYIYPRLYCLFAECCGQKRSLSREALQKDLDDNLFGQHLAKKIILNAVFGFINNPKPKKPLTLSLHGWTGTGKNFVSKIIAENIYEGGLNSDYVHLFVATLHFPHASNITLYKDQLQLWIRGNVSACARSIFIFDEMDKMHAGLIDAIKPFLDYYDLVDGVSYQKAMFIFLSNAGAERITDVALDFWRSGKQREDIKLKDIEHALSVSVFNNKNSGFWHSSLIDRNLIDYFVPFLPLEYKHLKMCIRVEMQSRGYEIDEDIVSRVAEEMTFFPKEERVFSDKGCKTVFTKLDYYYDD
Sequence of Fibroblast growth factor 2 (Homo sapiens) (P09038 whole entry, looked up): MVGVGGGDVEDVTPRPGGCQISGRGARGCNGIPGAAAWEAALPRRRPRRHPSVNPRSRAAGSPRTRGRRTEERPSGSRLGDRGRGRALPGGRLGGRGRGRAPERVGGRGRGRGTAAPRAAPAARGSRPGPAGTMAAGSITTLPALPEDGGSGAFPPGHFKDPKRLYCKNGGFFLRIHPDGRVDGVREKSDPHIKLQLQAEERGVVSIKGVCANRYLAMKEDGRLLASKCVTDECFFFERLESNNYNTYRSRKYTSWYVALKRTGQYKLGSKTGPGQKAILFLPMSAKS
Sequence of Focal adhesion kinase 1 (Homo sapiens) (Q05397 whole entry, looked up): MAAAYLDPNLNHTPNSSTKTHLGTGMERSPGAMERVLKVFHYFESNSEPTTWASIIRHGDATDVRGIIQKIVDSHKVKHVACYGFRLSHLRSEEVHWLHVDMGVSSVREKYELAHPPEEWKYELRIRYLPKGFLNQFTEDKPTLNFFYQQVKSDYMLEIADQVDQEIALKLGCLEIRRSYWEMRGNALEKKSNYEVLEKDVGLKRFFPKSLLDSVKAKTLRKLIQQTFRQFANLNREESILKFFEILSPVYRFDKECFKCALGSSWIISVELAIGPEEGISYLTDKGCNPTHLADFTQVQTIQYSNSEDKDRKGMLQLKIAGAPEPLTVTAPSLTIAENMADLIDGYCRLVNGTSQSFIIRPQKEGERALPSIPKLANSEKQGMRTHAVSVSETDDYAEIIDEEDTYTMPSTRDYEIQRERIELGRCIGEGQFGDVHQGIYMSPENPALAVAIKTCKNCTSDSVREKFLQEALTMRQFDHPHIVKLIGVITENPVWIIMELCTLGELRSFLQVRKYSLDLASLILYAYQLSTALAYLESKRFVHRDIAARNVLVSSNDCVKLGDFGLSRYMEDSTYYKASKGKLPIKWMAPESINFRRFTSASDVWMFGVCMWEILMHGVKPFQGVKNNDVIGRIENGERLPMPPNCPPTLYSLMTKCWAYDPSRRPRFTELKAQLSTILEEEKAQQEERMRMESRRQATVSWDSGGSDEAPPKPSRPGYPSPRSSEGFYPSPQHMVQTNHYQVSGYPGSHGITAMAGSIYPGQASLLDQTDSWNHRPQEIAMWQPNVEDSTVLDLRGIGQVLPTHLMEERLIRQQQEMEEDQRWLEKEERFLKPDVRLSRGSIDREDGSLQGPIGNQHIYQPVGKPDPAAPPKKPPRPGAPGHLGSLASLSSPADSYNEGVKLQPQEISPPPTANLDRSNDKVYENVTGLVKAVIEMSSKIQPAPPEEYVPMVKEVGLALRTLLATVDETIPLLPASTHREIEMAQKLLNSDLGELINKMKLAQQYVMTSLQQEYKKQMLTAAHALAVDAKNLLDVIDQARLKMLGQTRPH
Sequence of Luciferin 4-monooxygenase (Photinus pyralis) (P08659 whole entry, looked up): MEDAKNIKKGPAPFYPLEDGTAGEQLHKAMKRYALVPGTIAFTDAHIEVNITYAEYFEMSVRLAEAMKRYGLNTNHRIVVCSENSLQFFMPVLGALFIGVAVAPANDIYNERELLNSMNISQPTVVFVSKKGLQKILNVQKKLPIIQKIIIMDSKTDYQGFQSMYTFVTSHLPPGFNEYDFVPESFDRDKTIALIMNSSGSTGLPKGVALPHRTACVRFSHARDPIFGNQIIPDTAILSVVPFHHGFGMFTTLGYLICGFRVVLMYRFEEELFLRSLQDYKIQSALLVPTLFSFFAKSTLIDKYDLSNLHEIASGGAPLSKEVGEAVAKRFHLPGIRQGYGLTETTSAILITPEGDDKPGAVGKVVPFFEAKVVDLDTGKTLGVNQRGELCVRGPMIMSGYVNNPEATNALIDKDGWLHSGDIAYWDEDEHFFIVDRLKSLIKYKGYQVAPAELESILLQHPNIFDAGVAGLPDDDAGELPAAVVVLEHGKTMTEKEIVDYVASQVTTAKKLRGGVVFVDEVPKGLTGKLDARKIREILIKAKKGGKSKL
Sequence of Streptavidin (Streptomyces avidinii) (P22629 whole entry, looked up): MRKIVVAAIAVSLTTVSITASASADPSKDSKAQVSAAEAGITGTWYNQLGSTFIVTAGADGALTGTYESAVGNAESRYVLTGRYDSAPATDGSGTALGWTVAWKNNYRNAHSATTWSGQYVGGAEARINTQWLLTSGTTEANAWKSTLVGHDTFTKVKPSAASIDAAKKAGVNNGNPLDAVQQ

`CCOC(=O)C[C@H]1[C@H](OC(=O)c2ccccc2-c2ccccc2)[C@@H](NC(=O)Cc2ccc(OC)cc2)c2cc(OCCCO)ccc2N1C(=O)c1ccc2ccccc2n1`: the composite z-score in assay [1] was 0.206 and -0.185; in [2], 0.24 and 0.622; in assay [3] it was -0.0875 and 0.194; in assay [4], 0.524 and 0.464; in assay [5], 0.392 and 0.546; in [6] it was 0.714 and 0.119. The composite z-score is 0.0614 and 1.07 with Lefty1; 0.172 and 0.238 in [8]; 0.0561 and 0.261 in assay [10]; 0.241 and 0.27 in assay [15]; 0.0543 and 0.168 in assay [16]; 0.0122 and -0.0425 with Torsin-1A (Homo sapiens) [17]. Also, the composite z-score with Torsin-1A (Homo sapiens) [18] was 0.19 and 0.686; in assay [19], 0.207 and 0.3. Besides, the z-score in assay [7] was 3.49 and 0.601; in assay [9] it was -0.391 (inactive) and -0.85 (inactive); in assay [11] it was -0.319 (inactive) and 0.66 (inactive); in [12], -0.568 (inactive); in [13] it was 7.64 (inactive) and -1.13 (inactive); in assay [14], -0.809 (inactive) and -0.751 (inactive).

Regarding `CCOC(=O)C[C@H]1[C@H](OC(=O)c2ccccc2-c2ccccc2)[C@@H](NC(=O)c2ccccc2)c2cc(OCCCO)ccc2N1C(=O)c1ccc2ccccc2n1`, the composite z-score in assay [1] is 0.861 and 1.4; in [2] it was 0.547 and 0.311; in assay [3], -0.0011 and 0.466; in assay [4], 0.0271 and 0.432; in assay [5], 0.41 and 1.12; in assay [6], 0.566 and 0.845. Moreover, the composite z-score in the assay with Lefty1 was 0.513 and 0.934; in [8] it was 0.692 and 0.31; in [10], 0.103 and 0.147; in [15], -0.0119 and 1.12; in [16] it was 0.216 and 0.0047; in the assay with Torsin-1A (Homo sapiens) [17], 0.144 and 0.158. The composite z-score in the assay with Torsin-1A (Homo sapiens) [18] is 0.0956 and 0.344; in assay [19] it was 0.502 and 1.8. In addition, the z-score was 1.1 and 0.202 in assay [7]; -0.233 (inactive) and -0.818 (inactive) in assay [9]; -0.616 (inactive) and 0.662 (inactive) in [11]; 0.559 (inactive) and 0.171 (inactive) in [12]; 9.27 (active) and -0.23 (inactive) in assay [13]; 0.158 (inactive) and -0.583 (inactive) in assay [14].

With `CC(=O)OC[C@H]1O[C@H](C#CC(C)(C)C)C=C[C@@H]1OC(C)=O`, the composite z-score in assay [1] was determined as 0.726; in [2], 0.996; in assay [3], 0.589; in assay [4], 0.979; in assay [5], 0.418; in assay [6], 0.791. Further, the composite z-score was 1.22 in the assay on Lefty1; 0.445 in assay [8]; -0.0516 in assay [10]; 1.58 in assay [15]; -0.0331 in [16]; 0.835 with Torsin-1A (Homo sapiens) [17]. Further, the figures for the composite z-score (with Torsin-1A (Homo sapiens) [18]; in assay [19]) were -0.392 and 0.953, respectively. The z-score was 0.707 in assay [7]; -1.22 (inactive) in assay [9]; 0.13 (inactive) in assay [11]; 0.992 (inactive) in [12]; -0.162 (inactive) in assay [13]; 1.35 (inactive) in assay [14].

`C=CCN(CCCC)C(=O)C1N(CCOCCO)C(=O)C2C(C(=O)O)C3C=CC21O3` (stereo not given): the composite z-score was 1.11 and -1.66 in assay [1]; -0.741 and -0.901 in assay [2]; -0.619 and -0.291 in assay [3]; -1.43 and -0.885 in assay [4]; -0.817 and -1.32 in [5]; -1.68 and -1.4 in [6]. In addition, the composite z-score in the assay with Lefty1 is -1.6 and -2.23; in assay [8], -0.557 and -0.16; in assay [10] it was -0.978 and -0.38; in assay [15] it was -1.6 and -1.56; in assay [16], -0.128 and -0.353; with Torsin-1A (Homo sapiens) [17] it was -3.18 and -0.099. In addition, the composite z-score was -2.51 and 2.04 with Torsin-1A (Homo sapiens) [18]; -1.52 and -1.51 in assay [19]. For the same molecule, the z-score in [7] was -0.409 and -0.724; in assay [9] it was 0.694 (inactive) and 0.806 (inactive); in assay [11], 0.757 (inactive) and -0.117 (inactive); in [12] it was 1.42 (inactive) and 1.2 (inactive); in assay [13] it was -0.899 (inactive) and -0.497 (inactive); in assay [14], -0.327 (inactive) and -0.267 (inactive).

For `C[N+](C)(C)CCCCCCNC(=O)[C@@H]1C[C@@H]2C(=O)N[C@@H](CCCC[N+](C)(C)C)C(=O)N2[C@@H]1c1ccc(O)cc1`, the composite z-score was 0.582 and 1.21 in assay [1]; -0.694 and 0.212 in assay [2]; -0.169 and -0.133 in assay [3]; -1.44 and -0.95 in assay [4]; 1.39 and 1.34 in assay [5]; 1.47 and 1.44 in [6]. Besides, the composite z-score in the assay with Lefty1 was 0.914 and 1.04; in [8], -0.187 and -0.088; in assay [10], 0.107 and -0.0086; in [15] it was -0.392 and -0.129; in [16] it was -0.128 and -0.0375; with Torsin-1A (Homo sapiens) [17], 0.854 and -0.609. The composite z-score with Torsin-1A (Homo sapiens) [18] was 0.0983 and -0.498; in assay [19] it was 1.61 and 2.12. The z-score is -0.0687 and -0.662 in assay [7]; 0.547 (inactive) and 0.58 (inactive) in assay [9]; 0.0047 (inactive) and 0.0071 (inactive) in assay [11]; -0.424 (inactive) and -0.439 (inactive) in [12]; -0.532 (inactive) and -1.08 (inactive) in [13]; -1.2 (inactive) and 0.128 (inactive) in [14].

Regarding `C[C@@H]1CN2[C@@H](CC[C@@H](C)[C@@H]2c2ccc(Br)cc2)C(=O)O1`, the composite z-score was 0.513 and -0.557 in assay [1]; -1.13 and 0.142 in [2]; -0.0732 and 0.591 in [3]; -0.459 and -0.964 in assay [4]; -0.138 and 0.0634 in assay [5]; 0.0798 and 0.44 in assay [6]. For the same molecule, the composite z-score was -0.0013 and 0.133 in the assay with Lefty1; -0.556 and 0.125 in [8]; -0.174 and -0.0451 in assay [10]; -0.404 and -0.145 in assay [15]; -0.193 and 0.0506 in assay [16]; -0.467 and 0.111 with Torsin-1A (Homo sapiens) [17]. Moreover, the composite z-score in the assay with Torsin-1A (Homo sapiens) [18] was 0.0914 and 0.0837; in [19], 0.486 and 0.218. Also, the z-score in assay [7] was 1.14 and 1.07; in assay [9], -0.678 (inactive) and -1.36 (inactive); in assay [11], 0.482 (inactive) and -0.656 (inactive); in assay [12], 0.259 (inactive) and -1.1 (inactive); in assay [13], 0.74 (inactive) and 2 (inactive); in assay [14] it was 0.667 (inactive) and 0.0918 (inactive).

On to `C=CCN(Cc1ccccc1)C(=O)C1N(CCOCCO)C(=O)C2C(C(=O)O)C3C=CC21O3` (stereo not given), for which the composite z-score is -1.85 and -0.223 in [1]; -0.804 and -0.812 in [2]; -1.29 and -0.708 in assay [3]; -1.23 and -1.34 in assay [4]; -3.29 and -1.2 in [5]; -2.01 and -1.98 in assay [6]. For the same molecule, the composite z-score is -2.56 and -2.05 with Lefty1; -0.94 and -1.25 in [8]; -0.0792 and -1.24 in [10]; -1.36 and -1.24 in assay [15]; -0.282 and -0.0645 in assay [16]; -2.62 and -3.49 with Torsin-1A (Homo sapiens) [17]. The composite z-score was -1.89 and -3.16 in the assay with Torsin-1A (Homo sapiens) [18]; -1.64 and -2 in assay [19]. For the same molecule, the z-score in assay [7] was 1.2 and -0.743; in assay [9], -0.582 (inactive) and 1.28 (inactive); in assay [11] it was -2.27 (inactive) and 0.247 (inactive); in assay [12] it was -0.0168 (inactive); in assay [13], -0.484 (inactive) and -0.753 (inactive); in [14], -0.347 (inactive) and -0.736 (inactive).
